An excerpt weighted towards active compounds, which were near 4.8% of everything screened.
DAX1 inh-1 – NR0B1 (DAX1) inhibition. P51843. HEK293 Gal4-DAX1 luciferase reporter, luminescence. inhibition, % at 6.75 µM. 0.99% of 340,000 active. AID 504766;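 active means inhibition above the mean over all tested compounds plus 3 SD, cut at about 4.2% in these data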;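 further: 0% = DAX1-transfected cells with DMSO and 100% = empty-vector control cells with DMSO; inhibition shows as a rise in luminescence from relieved DAX1 repression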
Target sequence (P51843 207-470 limits assumed): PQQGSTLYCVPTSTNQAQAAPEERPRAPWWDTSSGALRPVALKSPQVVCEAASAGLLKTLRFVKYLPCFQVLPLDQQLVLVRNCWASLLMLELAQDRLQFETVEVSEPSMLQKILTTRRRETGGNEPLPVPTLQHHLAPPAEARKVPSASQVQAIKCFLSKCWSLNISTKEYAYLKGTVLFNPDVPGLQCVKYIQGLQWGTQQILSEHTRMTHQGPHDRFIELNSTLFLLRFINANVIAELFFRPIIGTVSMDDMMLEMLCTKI
SMARCA2 activ – SMARCA2 function activation, primary screen; activation, % at 9.1 µM; MG213 cells, MMTV-luciferase reporter, dexamethasone, overnight; 1% of 370,000 active; in the data active means activation above about 7.8%;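 further: 0% = vehicle wells and 100% = reference activator wells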
DAX1 inh-2 – DAX1 (NR0B1) inhibition, primary screen; inhibition, % at 6.8 µM; HEK293T StAR-luciferase reporter, SF-1/DAX-1 repression relief; 1.1% of 370,000 active;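 active means inhibition above the mean over all tested compounds plus 3 SD, cut at about 3.6% in these data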;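 further: 0% = DAX-1 cells with DMSO and 100% = cells lacking DAX-1 with DMSO; higher inhibition means more luminescence from relief of DAX-1 repression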
ssDAF-12 act – activates DAF-12 receptor from parasite S. stercoralis. 1% of 370,000 active. HEK293 ssDAF-12/GRIP1 lit1-tk-luc reporter, luminescence; % of 3 µM dafachronic acid response. activation, % at 6.8 µM;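 active means activation above the mean over all tested compounds plus 3 SD, cut at about 0.9% in these data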;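 further: 0% = DMSO-only wells and 100% = 3 µM delta7-dafachronic acid wells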
hgDAF-12 ag – agonists of H. glycines DAF-12 nuclear receptor. HEK293 GAL4-hgDAF12 UAS-luciferase reporter, agonist luminescence; normalized to butyrate control. activation, % at 6.8 µM. 1.8% of 370,000 active. AID 687014;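 active means activation above a cutoff set at the mean of all screened compounds plus 3 SD, cut at about 10% in these data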;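 further: 0% = DMSO wells and 100% = sodium butyrate wells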
hcDAF12 agonist – activates DAF-12 receptor from parasite H. contortus. HEK293 hcDAF-12 lit1-tk-luc reporter, luminescence; 0% DMSO, 100% Δ7-dafachronic acid. 1.4% of 370,000 active. activation, % at 6.8 µM;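 active means activation above the mean of all tested compounds plus 3 SD, cut at about 5.5% in these data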;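 further: 100% = response to 3 µM Δ7-dafachronic acid high control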
DAX1 inh confirm – confirmation of human DAX1 (NR0B1) inhibitors; shares compounds with DAX1 inh-2; HEK293T StAR-promoter luciferase reporter, SF-1/DAX-1 repression; inhibition, % at 6.8 µM; 87% of 2,400 active; AID 652134;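 active means inhibition above the average of every tested compound plus 3 SD, cut at about 3.8% in these data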;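 further: 0% = DAX-1 cells with DMSO and 100% = no DAX-1 control cells with DMSO; active compounds raise luminescence by relieving repression of the StAR reporter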
SF1 mutant ctr – counter-screen for DAX1 inhibitors: nonselective inhibitors with SF-1 AF2 mutant. shares compounds with DAX1 inh-2. HEK293 StAR-luciferase, luminescence. inhibition, % at 6.8 µM. 78% of 2,400 active. AID 652136;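 active means inhibition above the mean of all tested compounds plus 3 SD, cut at about 3% in these data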;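 further: 0% = DAX-1 transfected cells with DMSO and 100% = cells without DAX-1 with DMSO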
SMARCA2 conf – SMARCA2 activation, confirmation screen | shares compounds with SMARCA2 activ | MG213 cells, MMTV-luciferase with dexamethasone, luminescence, overnight; MG213 cells expressing E1A, Rb sequestered; DMSO wells 0%, reference activator 100% | activation, % at 9.1 µM | 30% of 3,500 active | AID 652260;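 active means activation above its plate's cutoff, the mean activation of tested wells plus 3 SD, cut at about 7.9% in these data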
GAL4-VP16 Luc – GAL4-VP16 reporter activation counter-screen; shares compounds with SMARCA2 activ; HEK293 GAL4-VP16 pG5luc reporter, luciferase luminescence; scaled: DMSO wells 0%, SAHA wells 100%; activation, % at 9.1 µM; 41% of 3,500 active; AID 686939;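 active means activation above the solvent-only control well mean plus 3 SD, averaged across control plates, cut at about 5.2% in these data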
LXR ag – LXR-beta agonism as hcDAF-12 counter-screen | activation, % at 6.8 µM | shares compounds with hcDAF12 agonist | 3,400 tested, under 10 active | HEK293 Gal4-LXR tk-luc reporter, luminescence, 24 h; normalized: DMSO 0%, positive control 100%;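 active means mean percent activation of the reporter above a cutoff set as the average over tested compounds plus their standard deviation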
hcDAF12 ag – confirmation of H. contortus DAF-12 agonists; shares compounds with hcDAF12 agonist; HEK293 hcDAF-12 lit1-tk-luc reporter, luminescence; % of Δ7-dafachronic acid response; activation, % at 6.8 µM; 61% of 3,400 active;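 active means mean activation across triplicate tests above the threshold derived from the earlier primary screen, cut at about 5.5% in these data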;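 further: 0% = DMSO only wells and 100% = 3 µM Δ7-dafachronic acid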
hgDAF12 ag – hgDAF-12 agonism, confirmation assay | shares compounds with hgDAF-12 ag | HEK293 GAL4-hgDAF12 luciferase reporter, agonist mode; percent of butyrate response | activation, % at 6.8 µM | 80% of 3,300 active | AID 743050;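 active means mean activation over triplicate wells above the hit cutoff derived from the earlier primary screen, cut at about 11% in these data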;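 further: 0% = DMSO low control and 100% = 2 mM sodium butyrate high control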
LXR ag 2 – LXR-beta agonism as DAF-12 counter-screen; shares compounds with hgDAF-12 ag; HEK293 Gal4-LXR luciferase reporter, 24 h; activation, % at 6.8 µM; 3,300 tested, under 10 active; AID 743051;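 active means mean activation of the triplicate above a set limit carried over from the primary screen, none filed active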
Active calls of the source: *; . = no result shown; ! = not confirmed by another sample.

SMILES	DAX1 inh-1	SMARCA2 activ	DAX1 inh-2	ssDAF-12 act	hgDAF-12 ag	hcDAF12 agonist	DAX1 inh confirm	SF1 mutant ctr	hgDAF12 ag	LXR ag 2	others
CCCCNc1c(-c2ccc(SC(C)CC)cc2)nc2ccccn12 (configuration not stated)	2	1	5.3*!	2.6*!	11*	6.7*!	6.3*	3.4*	16*	1	LXR ag=1;hcDAF12 ag=5
CCOC(=O)c1c(C)nc2c(C)cccn12	0	-1	1	-1	-2	-1	.	.	.	.
CCn1c2ccccc2c2cc(NC(=O)COC(=O)c3cc(F)ccc3C)ccc21	.	-3	1	-1	2	-1	.	.	.	.
COc1ccc(-c2nnc(SCc3c(F)cccc3F)n2N)cc1	.	4	7.5*	0	13*	4	14*	6.2*	15*	1
O=S1(=O)CC(c2ccccc2)=NN=C(c2ccccc2)C1	3	2	7.6*	1.5*	17*	9.5*	11*	3.9*	16*	1	LXR ag=1;hcDAF12 ag=8.5*
CCCCCOc1ccc(Cn2ccnc2)cc1[N+](=O)[O-]	-3	1	0	-2	-3	-2	.	.	.	.
Nc1ccc2nc(-c3ccccc3)c(-c3ccccc3)nc2c1	2	-1	0	-1	-5	-1	.	.	.	.
CC[C@H](NC(=O)[C@H]1O[C@@H](n2cnc3c(=O)[nH]c(N)nc32)[C@H](O)[C@@H]1O)c1ccccc1	.	1	1	0	2	0	.	.	.	.
C(=N\NC1=Nc2cccc3cccc1c23)/c1ccccc1	5.7*	6	6.6*	4.5*	23*	18*	13*	9.5*	27*	1	LXR ag=2;hcDAF12 ag=21*
COc1cccc2c1C(=O)c1c(O)c3c(c(O)c1C2=O)CC(O)(C(C)=O)CC3OC1CC(N(C)C)C(O)C(C)O1 (configuration not stated)	-7	-11	-10	-3	-11	-4	.	.	.	.
O=C(COC(=O)/C=C/c1c(F)cccc1Cl)NCC1CCCO1 (configuration not stated)	-1	-1	2	-1	1	-1	.	.	.	.
COc1ccccc1NC(=O)OC1CC2CC1[C@H]1CCCCN1[C@H]2Cc1ccccc1 (some centres not stated)	.	-3	0	-1	-1	0	.	.	.	.
c1ccc(-c2csc(CN3CCCCC3)n2)cc1	3	14*	5.3*	0.9*	19*	7.1*	8.2*	4.8*	18*	1	SMARCA2 conf=8.1*;GAL4-VP16 Luc=15*;LXR ag=2;hcDAF12 ag=9.2*
Cc1cccc(C)c1NC(=O)CN1C(=O)C2CC=CCC2C1=O (configuration not stated)	0	3	-1	-2	0	1	.	.	.	.
COC(=O)c1sc2nc3c(cc2c1N)CCCC3	3	4	5.1*	0	25*	6.5*	13*	6.8*	18*	1
Cc1cc(C)c(C#N)c(SCc2nnc(-c3ccccc3[N+](=O)[O-])o2)n1	0	6	5.1*	1	16*	4	18*	4.6*	11*	1
COC(=O)C1=C(C)N(CC(C)C)C(=S)NC1c1cccc(Br)c1 (configuration not stated)	.	-5	1	-1	-1	-1	.	.	.	.
COc1ccc(-c2nnc(SCC(C)C)o2)cc1	3	7	4.8*	1	23*	4	8.2*	3.4*	22*	1
Cc1ccc(NCc2nc3ccccc3n2C)cc1	3	4	6.3*	3.5*	14*	15*	15*	8.2*	18*	1	LXR ag=1;hcDAF12 ag=17*
COC(=O)C1C(=O)c2c([nH]c(C(=O)OC3CCCC3C)c2C)CC1C (configuration not stated)	4	3	4.7*	1	18*	1	5.5*	3.3*	11*	1
Cc1ccc(N=Nc2cc(C)ccc2N)cc1	0	3	4.7*	2.8*	17*	20*	18*	8.1*	.	.	LXR ag=2;hcDAF12 ag=22*
O=C(/C=C/c1ccc(Cl)cc1Cl)Nc1cccc(S(=O)(=O)NC2=NCCC2)c1	0	1	5.4*	0	18*	4	9.4*	5.0*	14*	1
COc1ccc(NC(=O)c2cc3ccccn3n2)cc1	1	10*	7.9*	0	9	9.2*	15*	5.8*	.	.	SMARCA2 conf=4;GAL4-VP16 Luc=12*;LXR ag=1;hcDAF12 ag=5.8*
O=C(Nc1cccc(F)c1)c1ccc(-n2cncn2)c2ccoc12	.	12*	9.0*	0	17*	9.4*	16*	5.4*	17*	1	SMARCA2 conf=8.2*;GAL4-VP16 Luc=8.7*;LXR ag=2;hcDAF12 ag=9.5*
Cc1occc1-c1nnc(SC(C)C(=O)Nc2ccccc2F)o1 (configuration not stated)	0	6	10*	0	15*	4	9.5*	7.1*	14*	0
O=C(CN1CCOc2ccccc21)NC1CCN(Cc2ccccc2)CC1	1	-2	-1	0	-2	0	.	.	.	.
COc1ccccc1C1c2[nH]c3ccccc3c2CCN1Cc1cnc(C)s1 (configuration not stated)	0	1	0	1	-1	4	.	.	.	.
O=C(N=Nc1c(O)[nH]c2ccccc12)Nc1ccccc1	5.6*	2	5.5*	1.2*	17*	2	16*	7.1*	13*	1
CC(C)(O)C#Cc1ccc(C(=O)NCCC(=O)O)s1	0	0	0	-1	-1	-2	.	.	.	.
